Compound activity as filed in PubChem.
Sampled rows, rich in hits. Any-hit rate of the full collection: about 2.9%.
KDM5B inhibitor: Primary screen for KDM5B Histone Demethylases FDH-coupled qHTS; AID 1347165, 2019; 220,000 compounds, 2.6% hits; Lysine-specific demethylase 5B (Homo sapiens), Q9UGL1; KDM5B demethylase, FDH-coupled NADH fluorescence (FDH is formaldehyde dehydrogenase); Potency, µM (series often up to 57.7 µM), hits mostly inhibitors; note: nearly all actives have a fitted effect of over 70% in size
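Here, H3K4me3 peptide (12.5 µM in substrate mix) is demethylated by KDM5BΔAP, 200 nM final, after 10 min compound exposure. Formaldehyde product is coupled through FDH (0.25 U/mL in mix) to NADH fluorescence; 30-min ΔRFU feeds dose-response curves.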
HEK293 viab: GF-AFC viability counterscreen for inhibitors of alpha-synuclein gene (SNCA) expression | Potency, µM (highest dose often 57.1 µM), hits mostly cytotoxic | HEK-293-SNCA-luc viability, GF-AFC fluorescence, 24 h | 150,000 compounds, 0.12% hits; note: nearly all actives have a fitted effect of over 30% in size
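HEK-293-SNCA-luc cells (1500/well) plated 24 h, then exposed 24 h to a dilution series; GF-AFC added 30 min at 37C, fluorescence 405/540 nm; normalised to medium-only and DMSO wells, Hill fit.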
IP6K1 inhibitor: Primary qHTS assay for small molecule inhibitors of Inositol hexaphosphate kinase 1 (IP6K1); 140,000 compounds, 0.81% hits; activity change, % (series mostly up to about 58 µM); AID 1645851, 2021; IP6K1 kinase, ADP-Glo luminescence, 2 h; active compounds read low; Inositol hexakisphosphate kinase 1 (Homo sapiens), Q92551; in the data active = activity change below about -25%
Target sequence (Q92551 whole entry, looked up): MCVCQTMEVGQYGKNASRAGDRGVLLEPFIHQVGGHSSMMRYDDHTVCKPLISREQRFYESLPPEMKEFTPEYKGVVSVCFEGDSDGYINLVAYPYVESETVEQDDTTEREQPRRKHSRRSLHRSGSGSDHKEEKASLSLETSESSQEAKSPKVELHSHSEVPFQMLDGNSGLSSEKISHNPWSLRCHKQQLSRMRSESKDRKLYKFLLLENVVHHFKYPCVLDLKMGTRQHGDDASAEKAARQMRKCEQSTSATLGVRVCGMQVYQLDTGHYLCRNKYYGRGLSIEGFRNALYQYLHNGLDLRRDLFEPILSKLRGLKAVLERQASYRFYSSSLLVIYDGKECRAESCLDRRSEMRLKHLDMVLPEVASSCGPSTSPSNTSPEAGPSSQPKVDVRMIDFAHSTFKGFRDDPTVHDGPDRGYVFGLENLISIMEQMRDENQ
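ADP-Glo luminescence measures ADP made by human IP6K1 during a 2 h RT reaction with ATP/IP6 (mix at 1.3 mM/130 uM); top library doses 57.5 and 19.1 uM final.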
SNCA expr inhib: Primary qHTS assay for inhibitors of alpha-synuclein gene (SNCA) expression. 140,000 compounds, 0.17% hits. Potency, µM (top dose mostly 57.2 µM), usual class: inhibitors. AID 1671194, 2021. HEK-293 SNCA-luciferase knock-in, luminescence, 24 h; note: nearly all actives have a fitted effect of over 45% in size
Of the large screens only hits and unclear results are named; the others gave an inactive call. Unless noted, calls come from the whole dose curve; as a rule, active = well fitted curve in the direction sought with a large enough effect; inconclusive = small, poorly fitted or top-dose-only effect, or another doubt; inactive = no such curve, though single readings can be large; an effect the other way counts as inactive or inconclusive.

COc1ccc(CC(C(=O)Nc2ccc(F)cc2)c2nn[nH]n2)cc1 (centres undefined)	none (no result: HEK293 viab, IP6K1 inhibitor, SNCA expr inhib)
CNC(=O)Cn1ccc2cc(S(=O)(=O)N3CCCCC3)ccc21	none (no result: HEK293 viab, IP6K1 inhibitor, SNCA expr inhib)
C#CCN(C)C(=O)C[C@@H]1c2nc(-c3cccnc3)sc2C[C@@H]2[C@](C)(CO)[C@H](O)CC[C@]21C	KDM5B inhibitor 31.6µM
O=C([C@H]1C[C@H](Oc2cccnc2)CN1C(=O)NC1CCCC1)N1CCOCC1	HEK293 viab inconclusive, SNCA expr inhib inconclusive
O=C(NOCC(O)CO)c1cc(Br)c(F)c(F)c1Nc1ccc(I)cc1F (centres undefined)	none (no result: KDM5B inhibitor, IP6K1 inhibitor)
O=C(Cn1ccn2nc(-c3ccc(F)cc3)c(CO)c2c1=O)NCc1ccc(F)cc1F	none
C=C1C(=O)O[C@@H]2[C@H]1CC(=O)[C@H](C)[C@@](O)(C(=O)/C=C/C)[C@H]2OC(=O)C(C)CC (some centres undefined)	HEK293 viab 9.3µM (no result: KDM5B inhibitor, SNCA expr inhib)
O=C(Nc1ccc(C(=O)N2CCCCC2)cc1)c1nsc2ccccc12	SNCA expr inhib 10µM
CNC(=O)c1ccc(-c2nc(CN3CCN(C(=O)Nc4ccccc4)CC3)c(C)o2)cc1	none (no result: HEK293 viab, IP6K1 inhibitor, SNCA expr inhib)
COc1ccc(-n2nc(C(N)=O)c3c2C(=O)N(c2ccc(N4CCCCC4=O)cc2)CC3)cc1	none (no result: KDM5B inhibitor)
Cc1ccc(CNC(=O)c2sc3ncnc(N(C)C4CCCCC4)c3c2C)cc1	SNCA expr inhib inconclusive
CCC(=O)c1ccc(NC(C)=O)cc1O	none (no result: HEK293 viab, IP6K1 inhibitor, SNCA expr inhib)
CN1CCC(N2CC[C@H](c3nnc(-c4ccc(Cl)cc4)o3)C2)CC1	KDM5B inhibitor inconclusive
CCc1ccc(N2CC(c3noc(-c4cnccn4)n3)CC2=O)cc1 (centres undefined)	none
Cn1nc(C2CCNC2)c2c(C(=O)NC3CC3)cc(C3CC3)nc21 (centres undefined)	KDM5B inhibitor 100µM
CCOc1ccc(-n2cc(-c3ccccc3)c3c(NC4CCCCC4)ncnc32)cc1	none
CCOc1ccc(NCc2cccn2-c2nnc(N3CCC(C(=O)NCc4cccc(OC)c4)CC3)s2)cc1	KDM5B inhibitor inconclusive
CN1CCN(C(=O)c2ccc(-c3ccc(N4CCSCC4)nc3)cc2)CC1	KDM5B inhibitor 28µM
CN(Cc1ccccc1)C(=O)c1ccc2c(c1)NC(C)(COc1ccccc1)CO2 (centres undefined)	KDM5B inhibitor 39.8µM, HEK293 viab inconclusive, SNCA expr inhib inconclusive
O=C1Nc2ccc(-c3ccc4c(c3)OCO4)cc2C(=O)N2CCN(C(=O)c3cccs3)C[C@@H]12	KDM5B inhibitor 28µM
COc1ccccc1C(=O)NNC(=O)c1ccc(Br)o1	none (no result: HEK293 viab, IP6K1 inhibitor, SNCA expr inhib)
O=C(NCc1ccc(C(F)(F)F)cc1)[C@@H]1Cc2nc[nH]c2CN1Cc1ccc([N+](=O)[O-])cc1	none
CN1CCCC2(C1)CN(C)c1ccc(C(=O)Nc3ccc(F)cc3)cc12 (centres undefined)	KDM5B inhibitor 35µM
COc1ccc(CCNC(=O)c2ccc(Cn3ccn4nc5c(c4c3=O)CCCC5)cc2)cc1OC	KDM5B inhibitor 28µM
Cc1ccc(C(=O)N2CCC3(CC2)CC(N2CCN(CC(C)C)CC2)CCO3)cn1 (centres undefined)	none (no result: KDM5B inhibitor)
Cc1cn2nc(C(=O)NCc3cccnc3)cc2c(N2CCCC2)n1	none
COCCNC(=O)c1ccc2c(c1)OCCN(c1ccccc1)C2	none
O=C(c1cncc(N2CCCC(CCc3cccc(F)c3)C2)n1)N1CCCCC1 (centres undefined)	KDM5B inhibitor 25.1µM, HEK293 viab inconclusive, SNCA expr inhib inconclusive
CS(=O)(=O)c1ccc(CN2CCC[C@H]2c2nc(-c3ccnc(N4CCC(C(N)=O)CC4)c3)no2)cc1	KDM5B inhibitor 28µM
CC(=O)Nc1ccc(S(=O)(=O)N[C@H]2CO[C@H]3[C@@H]2OC[C@@H]3Nc2nccc(-c3ccco3)n2)cc1	KDM5B inhibitor 22.4µM
Nc1ncc(C(=O)N[C@@H]2CC[C@@H](N)C2)c(-c2ccccc2)n1	KDM5B inhibitor 22µM
CCOC(=O)c1[nH]c(C)c(CCC(=O)N2CCN(c3ccc(Cl)cc3)CC2)c1C	none
O=C(Cn1ccn2nc(-c3ccccc3)c(CO)c2c1=O)NCc1ccccc1Cl	KDM5B inhibitor 20µM
Cc1ccc(NC(=O)c2ccc(Cn3ccn4nc5c(c4c3=O)CCCC5)cc2)cc1C	KDM5B inhibitor 25µM
Cc1noc(C)c1[S+](=O)([O-])N1CCCC2(COc3ccccc3C(=O)N2)C1 (centres undefined)	KDM5B inhibitor 25µM, HEK293 viab inconclusive, SNCA expr inhib inconclusive
Cc1ccc(NC(=O)C2CC(=O)N(c3n[nH]c4cccc(F)c34)C2)cc1 (centres undefined)	KDM5B inhibitor 20µM
COCCNC(=O)C1CCCN(c2nc3ncccc3o2)C1 (centres undefined)	KDM5B inhibitor 28µM
CCOC(=O)c1ccc(NC(=O)c2nsc3ccccc23)cc1	KDM5B inhibitor inconclusive
Cc1ccccc1-c1nccn2c(C3CN(C(=O)c4cc5ccccc5[nH]4)C3)ncc12	KDM5B inhibitor 50µM
Cc1oc(-c2ccccc2)nc1Cn1ccn2nc3c(c2c1=O)CCCC3	KDM5B inhibitor 28µM
Cc1cc(C)c(C#N)c(N2CCC3(CCC(=O)N(CC(C)O)C3)CC2)n1 (centres undefined)	KDM5B inhibitor 28µM
CCn1nccc1C(=O)N1CCOc2ccc(CCC(N)=O)cc2C1	none
Cc1cnc(C(=O)N2CCCC(CCc3cccc(F)c3)C2)cn1 (centres undefined)	none
CCn1cnnc1-c1nn(C)c2c1CN(C(=O)CCC(=O)N1CC(=O)Nc3ccccc31)CC2	KDM5B inhibitor 14µM
COc1ccccc1-c1nc(C(=O)N2CCN(c3ncccn3)CC2)n2ccncc12	KDM5B inhibitor inconclusive
O=C(NCCc1ccccc1)OCc1cn(Cc2ccc(F)cc2F)nn1	none (no result: HEK293 viab, IP6K1 inhibitor, SNCA expr inhib)
CCCN(CCC)C(=O)Cn1c(=O)n(CCCCCC(=O)NCc2ccccc2Cl)c(=O)c2sccc21	none
Cc1ccccc1-c1noc(-c2ccc(Br)cc2)n1	none (no result: HEK293 viab, IP6K1 inhibitor, SNCA expr inhib)
CC(C)c1noc(-c2cccn3c(CNC(=O)c4ccc(F)cc4Cl)nnc23)n1	KDM5B inhibitor 25µM
O=C(NCc1ccc(Cl)cc1)c1ccnc2[nH]ccc12	KDM5B inhibitor 28.2µM
Cc1ccc(-c2nn(C)c(=O)c3ccccc23)cc1CNC(=O)c1ccccc1	none (no result: HEK293 viab, IP6K1 inhibitor, SNCA expr inhib)
c1cncc(CN2CCC[C@H]2c2nc(-c3ccnc(N4CCCC4)c3)no2)c1	KDM5B inhibitor 35.5µM
CC(C)Oc1ccc(CNC(=O)c2ccc(Cn3ccn4nc5c(c4c3=O)CCCC5)cc2)cc1	KDM5B inhibitor 25µM
COc1ccc(-c2ncc3c(n2)OCCN(C)C3=O)cc1OC	KDM5B inhibitor 28µM
CCc1nc2nccc(-c3cccc(OC)c3)n2n1	KDM5B inhibitor 25µM
Clc1ccc(-c2nnc(-c3ccccc3)o2)cn1	none (no result: HEK293 viab, IP6K1 inhibitor, SNCA expr inhib)
Cc1noc2c(-c3ccc(CO)cc3)cc(-c3cccs3)nc12	KDM5B inhibitor inconclusive
CC1CCN(C(=O)c2ccc(-c3ccc(N4CCSCC4)nc3)cc2)CC1	KDM5B inhibitor 28µM, HEK293 viab inconclusive, SNCA expr inhib inconclusive
O=C(NCc1ccccc1)c1cc2sccc2n1Cc1ccc(Cl)cc1	none
CN1C[C@@H](NC(=O)c2ccccn2)C[C@H]1c1nc(-c2ccc3ccccc3c2)no1	KDM5B inhibitor inconclusive
COc1cncc(-c2nc(-c3c(C)noc3C)cc3c2cc(C)n3CCN(C)C)c1	KDM5B inhibitor 40µM
CC1(C(=O)NCC2CC2)CCCc2cnc(Nc3ccccc3)nc21 (centres undefined)	SNCA expr inhib inconclusive
